The results in this text go back to PubChem BioAssay (Tox21).

“And” between values parts separate entries of the source, which are not always exact repeats. Identical values can stand only once. Records with an inconclusive call do not appear. The source made the active and inactive calls. Unless noted, calls follow the shape of the dose curve; as a rule, active = well fitted curve in the direction sought with a large enough effect in the repeat runs; inconclusive = weak or mixed curves; inactive = no such curve, though single readings can be large; an effect the other way counts as inactive or inconclusive.

The nature of experiment [1]: qHTS assay to identify small molecule antagonists of the thyroid receptor (TR) signaling pathway - cell viability counter screen (AID 743064). Also: nearly all actives have a fitted effect of over 50% in size. Also: potency is read from the fitted curve at half-maximal effect. In short, it runs like this: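 Plate GH3.TRE-Luc cells; incubate 4 h at 37 °C; add compound, then T3 to 1 nM final; incubate 23.5 h; add CellTiter-Fluor; incubate 30 min at 37 °C, 5% CO2; read fluorescence.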
In general terms: Quantitative high-throughput screening tests each substance at several concentrations.

Experiment [2] deals with thyroid hormone receptor (rat, GH3 cells). Nature of the experiment: qHTS assay to identify small molecule agonists of the thyroid receptor (TR) signaling pathway (AID 743066; calls by dose curve).
Experiment [3] in a line: qHTS assay to identify small molecule antagonists of the estrogen receptor alpha (ER-alpha) signaling pathway - cell viability counter screen (AID 743074; calls by dose curve;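 also: HEK293 cells carrying ER-alpha-UAS-bla reporter stimulated with 17beta-estradiol; nearly all actives have a fitted effect of over 45% in size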; also: potency is read from the fitted curve at half-maximal effect).
Experiment [4] in a line: qHTS assay to identify small molecule antagonists of the estrogen receptor alpha (ER-alpha) signaling pathway using the BG1 cell line - cell viability counter screen (AID 743081).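 Also: compound given together with 17beta-estradiol as the ER stimulus; series mostly up to about 70 µM; nearly all actives have a fitted effect of over 45% in size.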
Experiment [5] addresses Aromatase (Homo sapiens) (UniProt P11511). Nature of the experiment: qHTS assay to identify aromatase inhibitors (AID 743083). Also: series mostly up to about 70 µM; nearly all actives have a fitted effect of over 55% in size.
A short description of experiment [6]: qHTS assay to identify aromatase inhibitors - cell viability counter screen (AID 743084).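 Also: cells stimulated with testosterone during compound exposure; nearly all actives have a fitted effect of over 55% in size.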
Experiment [7] deals with Aryl hydrocarbon receptor (Homo sapiens) (UniProt P35869). Nature of the experiment: qHTS assay to identify small molecule that activate the aryl hydrocarbon receptor (AhR) signaling pathway (AID 743085). Also: nearly all actives have a fitted effect of over 15% in size. Also: potency is read from the fitted curve at half-maximal effect.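 As to activation: HG2L7.5c1 human HepG2 liver cells with stably integrated DRE-driven firefly reporter; series mostly up to about 70 µM.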 A digest of the protocol: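 Steps: seed HepG2-AhR-luc cells; allow 5 h at 37C; pin-transfer test compound or vehicle; incubate 24 h at 37C; add viability dye (30 min, 37C) and read fluorescence; add luciferase substrate (30 min, RT) and read luminescence.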

Experiment [8] can be described thus: qHTS assay to identify small molecule that activate the aryl hydrocarbon receptor (AhR) signaling pathway - cell viability counter screen (AID 743086). Also: series mostly up to about 70 µM; nearly all actives have a fitted effect of over 45% in size. A digest of the protocol: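 Cytotoxicity counter screen: CellTiter-Fluor signal (30 min, 37 C) in 4000 HepG2 cells/well carrying the DRE-luciferase reporter, following 24 h compound exposure at 37 C.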
Experiment [9] has as its target Peroxisome proliferator-activated receptor gamma (Homo sapiens) (UniProt P37231). Nature of the experiment: qHTS assay to identify small molecule agonists of the peroxisome proliferator-activated receptor gamma (PPARg) signaling pathway (AID 743094; active = well fitted activation curve with a large enough effect in the signal ratio in the repeat runs, not every such curve was filed as active; the % refers to the signal ratio). In short, it runs like this: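 Agonism was assessed in a beta-lactamase reporter system, HEK293H cells with a stably integrated UAS-bla construct under PPARg control; the 17 h treatment at 37C preceded a 1 h room-temperature FRET substrate read.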

Experiment [10] can be described thus: qHTS assay to identify small molecule antagonists of the thyroid receptor (TR) signaling pathway (AID 743065). Also: nearly all actives have a fitted effect of over 55% in size. Also: potency is read from the fitted curve at half-maximal effect. A digest of the protocol:
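Antagonism measured as loss of luciferase signal in GH3 cells stably carrying a TRE-luciferase reporter, co-treated with compound and T3 (1 nM final) for 23.5 h at 37 C. Viability was read in the same well by CellTiter-Fluor.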

Experiment [11] has as its target Estrogen receptor (Homo sapiens) (UniProt P03372). Nature of the experiment: qHTS assay to identify small molecule agonists of the estrogen receptor alpha (ER-alpha) signaling pathway (AID 743075; calls by dose curve;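 also: HEK293 GripTite cells with ER-alpha and UAS-driven beta-lactamase reporter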).
Experiment [12] shares this target. The experiment is described as follows: qHTS assay to identify small molecule agonists of the estrogen receptor alpha (ER-alpha) signaling pathway using the BG1 cell line (AID 743079). Also: nearly all actives have a fitted effect of over 20% in size. Also: potency is read from the fitted curve at half-maximal effect.
For experiment [13] the target is unchanged. Nature of the experiment: qHTS assay to identify small molecule antagonists of the estrogen receptor alpha (ER-alpha) signaling pathway (AID 743069; active = well fitted curve in the direction sought with a large enough effect in the signal ratio in the repeat runs, not every such curve was filed as active; the % refers to the signal ratio). In short, it runs like this:
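Antagonist mode: compounds in DMSO were co-added with 17beta-estradiol to ER-alpha-bla HEK293 cells (2% charcoal-stripped serum) and left 18 h at 37C. Reporter inhibition was measured as FRET fluorescence after 2 h LiveBLAzer substrate at room temperature.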

A short description of experiment [14]: qHTS assay to identify small molecule antagonists of the estrogen receptor alpha (ER-alpha) signaling pathway using the BG1 cell line (AID 743080; calls by dose curve;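 also: BG1 cells stimulated with 17beta-estradiol alongside compound; nearly all actives have a fitted effect of over 25% in size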; also: potency is read from the fitted curve at half-maximal effect). In short, it runs like this: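 After 5 days in phenol-red-free 10% charcoal-stripped FBS medium, BG1-Luc-4E2 cells were seeded, left 24 h at 37 C, co-treated with compounds and 17beta-estradiol for 21.5 h, then assayed for viability and luciferase.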

Experiment [15] in a line: qHTS assay to identify small molecule antagonists of the peroxisome proliferator-activated receptor gamma (PPARg) signaling pathway - cell viability counter screen (AID 743194). Also: potency is read from the fitted curve at half-maximal effect; nearly all actives have a fitted effect of over 55% in size. In short, it runs like this:
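Viability was measured as CellTiter-Glo luminescence in GeneBLAzer PPARg UAS-bla HEK293H cells. These cells had been exposed 17 h at 37 C to compounds together with rosiglitazone at 50 nM final, with the beta-lactamase readout taken in the same wells.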

Experiment [16] in a line: qHTS assay for small molecule activators of the heat shock response signaling pathway - cell viability counter screen (AID 743209). Also: nearly all actives have a fitted effect of over 50% in size. In short, it runs like this:
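Compounds dissolved in DMSO were added to overnight-plated HSE-bla HeLa cells and left 5 h at 37 C. Cell viability was quantified by luminescence using CellTiter-Glo.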

Experiment [17] is described as follows: qHTS assay to identify small molecule agonists of the peroxisome proliferator-activated receptor delta (PPARd) signaling pathway - cell viability counter screen (AID 743211). In short, it runs like this: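 Viability of GeneBLAzer PPARd UAS-bla HEK293H cells was assessed after 17 h compound incubation at 37C, using CellTiter-Glo reagent added after the reporter read and luminescence recorded 30 min later.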

The nature of experiment [18]: qHTS assay for small molecule agonists of the antioxidant response element (ARE) signaling pathway (AID 743202; active = well fitted activation curve with a large enough effect in the signal ratio in the repeat runs, not every such curve was filed as active; the % refers to the signal ratio; also: potency is read from the fitted curve at half-maximal effect). A digest of the protocol: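 After 16 hours of compound treatment at 37 C, HepG2 cells with a stably integrated ARE-driven beta-lactamase reporter were loaded 2 hours at room temperature with LiveBLAzer B/G FRET substrate and fluorescence intensity measured.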

Estrogen receptor (Homo sapiens), sequence (P03372 whole entry, looked up): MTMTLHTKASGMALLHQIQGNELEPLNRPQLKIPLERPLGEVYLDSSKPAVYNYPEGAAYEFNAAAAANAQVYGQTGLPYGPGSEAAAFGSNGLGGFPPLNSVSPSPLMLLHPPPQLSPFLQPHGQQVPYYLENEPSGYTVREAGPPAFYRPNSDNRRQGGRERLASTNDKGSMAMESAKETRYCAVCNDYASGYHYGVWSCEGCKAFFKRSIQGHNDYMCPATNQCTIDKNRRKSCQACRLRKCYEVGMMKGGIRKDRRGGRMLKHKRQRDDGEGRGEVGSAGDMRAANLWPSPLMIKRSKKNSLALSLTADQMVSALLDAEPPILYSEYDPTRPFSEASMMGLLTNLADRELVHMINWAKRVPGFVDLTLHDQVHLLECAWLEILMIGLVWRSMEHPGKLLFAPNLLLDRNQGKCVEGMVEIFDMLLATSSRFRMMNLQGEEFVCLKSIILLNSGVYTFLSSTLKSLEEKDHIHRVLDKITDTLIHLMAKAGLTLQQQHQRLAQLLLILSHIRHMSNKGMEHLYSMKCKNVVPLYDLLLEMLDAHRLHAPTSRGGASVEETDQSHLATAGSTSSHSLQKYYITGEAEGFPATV
Peroxisome proliferator-activated receptor gamma (Homo sapiens), sequence (P37231 whole entry, looked up): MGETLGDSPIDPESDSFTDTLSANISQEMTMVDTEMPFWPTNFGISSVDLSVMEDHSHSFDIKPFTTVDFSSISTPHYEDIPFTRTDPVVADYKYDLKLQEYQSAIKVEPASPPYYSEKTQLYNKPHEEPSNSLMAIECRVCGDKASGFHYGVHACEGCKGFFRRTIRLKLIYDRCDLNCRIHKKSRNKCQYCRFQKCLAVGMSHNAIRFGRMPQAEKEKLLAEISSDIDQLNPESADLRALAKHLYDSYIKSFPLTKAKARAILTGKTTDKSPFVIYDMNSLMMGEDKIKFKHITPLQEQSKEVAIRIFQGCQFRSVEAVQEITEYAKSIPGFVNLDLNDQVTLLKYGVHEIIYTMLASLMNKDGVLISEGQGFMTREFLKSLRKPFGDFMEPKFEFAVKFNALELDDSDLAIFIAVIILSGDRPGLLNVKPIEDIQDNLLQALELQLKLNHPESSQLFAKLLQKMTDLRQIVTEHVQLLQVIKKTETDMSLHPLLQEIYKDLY
Aromatase (Homo sapiens), sequence (P11511 whole entry, looked up): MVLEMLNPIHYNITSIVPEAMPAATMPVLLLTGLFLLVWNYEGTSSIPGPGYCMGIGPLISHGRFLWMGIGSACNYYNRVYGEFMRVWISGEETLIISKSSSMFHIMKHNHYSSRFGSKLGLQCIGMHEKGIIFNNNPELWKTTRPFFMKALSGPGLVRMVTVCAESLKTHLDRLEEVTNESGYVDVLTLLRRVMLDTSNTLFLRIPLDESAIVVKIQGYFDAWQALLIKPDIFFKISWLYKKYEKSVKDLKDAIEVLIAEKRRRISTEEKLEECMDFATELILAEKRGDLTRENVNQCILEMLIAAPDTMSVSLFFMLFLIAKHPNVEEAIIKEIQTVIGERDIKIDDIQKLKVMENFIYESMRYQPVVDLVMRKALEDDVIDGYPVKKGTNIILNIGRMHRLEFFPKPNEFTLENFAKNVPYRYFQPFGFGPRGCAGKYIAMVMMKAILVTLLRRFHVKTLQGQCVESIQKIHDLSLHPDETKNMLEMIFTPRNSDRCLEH
Aryl hydrocarbon receptor (Homo sapiens), sequence (P35869 whole entry, looked up): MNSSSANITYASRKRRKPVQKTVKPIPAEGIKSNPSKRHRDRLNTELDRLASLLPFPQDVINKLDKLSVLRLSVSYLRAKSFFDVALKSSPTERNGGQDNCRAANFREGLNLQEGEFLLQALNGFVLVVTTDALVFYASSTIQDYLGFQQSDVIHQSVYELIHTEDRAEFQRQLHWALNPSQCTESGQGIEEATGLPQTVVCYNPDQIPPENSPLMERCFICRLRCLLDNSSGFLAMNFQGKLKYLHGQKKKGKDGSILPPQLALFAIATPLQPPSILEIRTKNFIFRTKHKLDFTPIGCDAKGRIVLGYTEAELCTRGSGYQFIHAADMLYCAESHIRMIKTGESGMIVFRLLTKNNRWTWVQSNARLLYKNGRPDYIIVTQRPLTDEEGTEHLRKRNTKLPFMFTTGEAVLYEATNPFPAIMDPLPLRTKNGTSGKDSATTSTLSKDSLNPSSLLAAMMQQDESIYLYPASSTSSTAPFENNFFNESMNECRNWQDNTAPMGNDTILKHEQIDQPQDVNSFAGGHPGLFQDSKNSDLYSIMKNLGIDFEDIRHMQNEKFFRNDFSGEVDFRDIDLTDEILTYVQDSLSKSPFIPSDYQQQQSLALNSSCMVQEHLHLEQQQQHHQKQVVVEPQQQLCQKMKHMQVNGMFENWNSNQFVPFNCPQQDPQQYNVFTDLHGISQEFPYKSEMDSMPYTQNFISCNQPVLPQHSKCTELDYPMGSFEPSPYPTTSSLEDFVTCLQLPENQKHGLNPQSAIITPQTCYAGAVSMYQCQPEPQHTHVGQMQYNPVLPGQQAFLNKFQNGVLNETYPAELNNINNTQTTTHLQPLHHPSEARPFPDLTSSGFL

Consider `Cc1onc(-c2c(F)cccc2Cl)c1C(=O)N[C@@H]1C(=O)N2[C@@H]1SC(C)(C)[C@@H]2C(=O)O`, for which the Potency result in experiment [1], in experiment [2], in experiment [3], in [4], in experiment [5] and in [6] was “inactive” each time. Moreover, the Potency entry in experiment [7], in experiment [8] and in experiment [9] was “inactive” throughout.

Take `CN=C(N)NCCC[C@H](N)C(=O)O`: the Potency result in experiment [1], in experiment [3], in experiment [4], in experiment [5], in experiment [6] and in experiment [7] was “inactive” throughout. In addition, in experiment [8], the Potency result is “inactive”.

For `CC(C)OC(=O)Nc1ccc2nc(-c3cscn3)[nH]c2c1`, the Potency in [10] is 3.76 µM (active); in experiment [12], 2.11 µM (active); in [7], 6.68 µM (active). The Potency entry in experiment [2], in [3], in [11], in [5], in [6] and in experiment [8] was “inactive” in each case. Also, the Potency entry in [9] is “inactive”.

Turning to `NC(N)=NCc1cccc(I)c1`, the Potency result in experiment [1], in experiment [2], in [13], in experiment [3], in experiment [11] and in experiment [4] was “inactive” each time. Besides, the Potency entry in experiment [5], in experiment [6], in experiment [7], in [8] and in experiment [9] was “inactive” in each case. Moreover, the Potency in [14] was 21.1 µM (active) and 11.9 µM (active).

Regarding `CO/N=C(\C(=O)N[C@@H]1C(=O)N2C(C(=O)[O-])=C(C[n+]3ccc(N)n3CCO)CS[C@H]12)c1csc(N)n1`, the Potency result in experiment [1], in [3], in experiment [4], in [5], in experiment [6] and in experiment [7] was “inactive” in each case. The Potency entry in experiment [8] and in experiment [9] was “inactive” throughout.

Take `FC(F)(F)C(F)(F)C(F)(F)C(F)(F)C(F)(F)F`: the Potency result in experiment [10], in experiment [2], in experiment [13], in experiment [3], in [11] and in experiment [12] was “inactive” in each case. The Potency entry in experiment [14], in experiment [5], in [6], in [7], in experiment [8] and in experiment [9] was “inactive” throughout.

For `O=C1CC[C@@H](C(=O)N[C@H]2C[C@@H]2c2ccccc2)N1`, the Potency result in experiment [1], in experiment [13], in experiment [3], in experiment [11], in experiment [12] and in [14] was “inactive” throughout. Also, the Potency entry in experiment [4], in experiment [5], in experiment [6], in experiment [7], in experiment [8] and in experiment [9] was “inactive” each time.

Regarding `O=C1c2ccccc2-c2n[nH]c3cccc1c23`, the Potency in [10] was 11.9 µM (active); in [7] it was 29.8 µM (active). The Potency entry in experiment [2], in experiment [3], in [12] and in experiment [5] was “inactive” in each case.

Turning to `Cc1ncc(C[n+]2csc(CCOP(=O)(O)O)c2C)c(N)n1`, the Potency entry in [1], in experiment [3], in [4], in [5], in experiment [6] and in experiment [7] was “inactive” each time. Further, the Potency result in experiment [8] and in experiment [9] was “inactive” in each case.

For `O=C(CCCCCCCCc1cccnc1)N1CCC(C=C(c2ccccc2)c2ccccc2)CC1`, the Potency in experiment [1] was 27.3 µM (active); in experiment [3], 43.6 µM (active); in experiment [15], 19.5 µM (active); in experiment [17] it was 12.3 µM (active). For the same molecule, the Potency result in experiment [7], in [8] and in experiment [16] was “inactive” each time.

With `O=P(O)(O)OP(=O)(O)OP(=O)(O)O`, the Potency result in experiment [1], in experiment [2], in [13], in [3], in [11] and in experiment [12] was “inactive” in each case. For the same molecule, the Potency entry in experiment [14], in [4], in experiment [5], in experiment [6], in experiment [7] and in experiment [8] was “inactive” in each case. The Potency entry in [9] is “inactive”.

For the molecule `COc1c(O)cc2c(c1O)[C@@H]1O[C@H](CO)[C@@H](O)[C@H](O)[C@H]1OC2=O`, the Potency result in experiment [1], in experiment [2], in experiment [13], in experiment [11], in experiment [12] and in [14] was “inactive” throughout. In addition, the Potency result in experiment [4], in [5], in [6], in experiment [7], in experiment [8] and in experiment [9] was “inactive” throughout.

In the case of `S=C1NC=NC2N=CNC12` (stereo unspecified), the Potency entry in [1], in [2], in experiment [4], in experiment [5], in experiment [6] and in [8] was “inactive” in each case. Further, the Potency result in experiment [16] was “inactive”. The Potency was 11 µM (active) in [3], 30.6 µM (active) in experiment [7] and 4.86 µM (active) in experiment [18].
